Where “and” joins values, the source holds several entries; their conditions need not be identical. Identical values can stand only once. Compounds without any hit were thinned out: in the full panel of roughly 83,000, 20% have a hit.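 Growth was measured after 48 h exposure to one concentration of compound in 96-well plates. Values under 10 count as active.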 Calls of active or inactive are those of the source.

Among the test systems are NCI-H23 lung; NCI-H226 lung; NCI-H322M lung; HOP-62 NSCLC; NCI-H460 lung; HOP-92 NSCLC; NCI-H522 lung; A549/ATCC NSCLC; 786-0 renal; COLO 205 colon; DU-145 prostate; K-562 leukemia; MALME-3M melanoma; MDA-MB-231 breast; RXF 393 renal; SF-268 CNS; SF-295 CNS; SF-539 CNS; UACC-257 melanoma; M14 melanoma.
Common to all, as to assay: NCI-60 one-dose screen, 48 h (100 = growth as untreated, 0 = no growth, -100 = all killed)
Common to all, as to conditions: 10 µM unless noted

As for `N#CCN(CC#N)[N+](=O)[O-]`, the growth is 109% (inactive) with NCI-H23 lung; 97.9% (inactive) in the test on NCI-H226 lung; 110% (inactive) in the test on NCI-H322M lung; 102% (inactive) in the test on HOP-62 NSCLC; 104% (inactive) with NCI-H460 lung; 84.9% (inactive) in the test on HOP-92 NSCLC. Also, the growth was 94.4% (inactive) in the test on NCI-H522 lung; 106% (inactive) in the test with A549/ATCC NSCLC; 103% (inactive) with 786-0 renal; 110% (inactive) in the test on COLO 205 colon; 107% (inactive) in the test with DU-145 prostate; 105% (inactive) with K-562 leukemia. Further, the growth was 111% (inactive) in the test with MALME-3M melanoma; 103% (inactive) in the test with MDA-MB-231 breast; 106% (inactive) in the test with RXF 393 renal; 102% (inactive) with SF-268 CNS; 110% (inactive) with SF-295 CNS; 102% (inactive) in the test on SF-539 CNS. Moreover, the growth in the test with UACC-257 melanoma is 113% (inactive).
On to `C(=NC1CCCCC1)=NC1CCCCC1`, for which the growth in the test with NCI-H23 lung was 106% (inactive) and 31.1% (inactive); in the test on NCI-H226 lung, 103% (inactive) and 57% (inactive); in the test on NCI-H322M lung, 117% (inactive) and 99.1% (inactive); in the test with HOP-62 NSCLC, 109% (inactive) and 86.8% (inactive); with NCI-H460 lung, 107% (inactive) and 100% (inactive); with HOP-92 NSCLC, 92.8% (inactive) and 62.3% (inactive). The growth in the test on NCI-H522 lung is 91.8% (inactive) and 85.2% (inactive); in the test on A549/ATCC NSCLC, 111% (inactive) and 87% (inactive); in the test on 786-0 renal, 104% (inactive) and 87.1% (inactive); with COLO 205 colon, 115% (inactive) and 88.6% (inactive); with DU-145 prostate it was 107% (inactive) and 97.9% (inactive); with K-562 leukemia it was 97.8% (inactive) and 69% (inactive). Besides, the growth was 108% (inactive) and 53.2% (inactive) in the test on MALME-3M melanoma; 97.2% (inactive) and 88.3% (inactive) in the test with MDA-MB-231 breast; 109% (inactive) and 94.6% (inactive) with RXF 393 renal; 108% (inactive) and 88.2% (inactive) in the test with SF-268 CNS; 87% (inactive) in the test on SF-295 CNS; 101% (inactive) and 97.7% (inactive) with SF-539 CNS. Moreover, the growth with UACC-257 melanoma was 133% (inactive) and 44.3% (inactive); in the test on M14 melanoma, 115% (inactive) and 87.1% (inactive).
With `Oc1ccccc1C=NCCN=Cc1ccccc1O.[Fe]`, the growth in the test on NCI-H23 lung was 86.1% (inactive); in the test on NCI-H226 lung, 85% (inactive); in the test with NCI-H322M lung, 111% (inactive); with HOP-62 NSCLC, 74.9% (inactive); in the test with NCI-H460 lung, 59.7% (inactive); with HOP-92 NSCLC, 98.7% (inactive). In addition, the growth with NCI-H522 lung was 47.5% (inactive); in the test with A549/ATCC NSCLC it was 61.6% (inactive); in the test on 786-0 renal, 102% (inactive); with COLO 205 colon, 108% (inactive); in the test on DU-145 prostate, 104% (inactive); with K-562 leukemia, 85.3% (inactive). Further, the growth was 69.7% (inactive) in the test with MALME-3M melanoma; 34.9% (inactive) with MDA-MB-231 breast; 98.8% (inactive) in the test with RXF 393 renal; 97.4% (inactive) in the test on SF-268 CNS; 85% (inactive) in the test on SF-295 CNS; 88.8% (inactive) in the test on SF-539 CNS. In addition, the growth in the test with UACC-257 melanoma was 46.9% (inactive).
Take `O=C1NC(=O)C(=Cc2ccccc2)C(=O)N1`: the growth is 98.5% (inactive) and 102% (inactive) in the test on NCI-H23 lung; 96.1% (inactive) and 101% (inactive) in the test with NCI-H226 lung; 106% (inactive) and 105% (inactive) in the test with NCI-H322M lung; 94.9% (inactive) and 92.6% (inactive) in the test on HOP-62 NSCLC; 127% (inactive) and 105% (inactive) with NCI-H460 lung; 85.9% (inactive) and 109% (inactive) in the test with HOP-92 NSCLC. The growth in the test with NCI-H522 lung is 96.1% (inactive) and 94.5% (inactive); with A549/ATCC NSCLC, 101% (inactive) and 91.4% (inactive); in the test with 786-0 renal, 102% (inactive) and 107% (inactive); in the test with COLO 205 colon it was 135% (inactive) and 109% (inactive); in the test on DU-145 prostate, 103% (inactive) and 111% (inactive); in the test on K-562 leukemia, 86.2% (inactive) and 112% (inactive). Moreover, the growth in the test on MALME-3M melanoma was 96.1% (inactive) and 109% (inactive); in the test with MDA-MB-231 breast it was 96.4% (inactive) and 110% (inactive); with RXF 393 renal, 98.5% (inactive) and 116% (inactive); in the test on SF-268 CNS, 92.9% (inactive) and 104% (inactive); in the test with SF-295 CNS, 107% (inactive) and 102% (inactive); in the test with SF-539 CNS, 133% (inactive) and 101% (inactive). In addition, the growth in the test with UACC-257 melanoma was 98.6% (inactive); in the test on M14 melanoma, 103% (inactive) and 106% (inactive).
In the case of `CN(C)c1ccc([N+](=O)[O-])c([N+](=O)[O-])c1`, the growth in the test with NCI-H23 lung is 109% (inactive) and 96.9% (inactive); in the test on NCI-H226 lung it was 113% (inactive) and 105% (inactive); in the test with NCI-H322M lung it was 111% (inactive) and 101% (inactive); in the test with HOP-62 NSCLC it was 113% (inactive) and 122% (inactive); with NCI-H460 lung, 110% (inactive) and 109% (inactive); with HOP-92 NSCLC, 101% (inactive) and 104% (inactive). Besides, the growth is -70.3% (active) and 64.7% (inactive) in the test with NCI-H522 lung; 101% (inactive) and 88.3% (inactive) in the test with A549/ATCC NSCLC; 116% (inactive) and 106% (inactive) in the test on 786-0 renal; 106% (inactive) and 122% (inactive) in the test with COLO 205 colon; 103% (inactive) and 113% (inactive) in the test on DU-145 prostate; 113% (inactive) and 104% (inactive) in the test on K-562 leukemia. Further, the growth in the test with MALME-3M melanoma is 100% (inactive); with MDA-MB-231 breast, 98.4% (inactive) and 99.1% (inactive); in the test with RXF 393 renal it was 111% (inactive) and 95.3% (inactive); with SF-268 CNS it was 106% (inactive) and 111% (inactive); with SF-295 CNS, 112% (inactive) and 106% (inactive); with SF-539 CNS it was 128% (inactive) and 104% (inactive). Also, the growth in the test on UACC-257 melanoma was 95.7% (inactive) and 88.2% (inactive); in the test on M14 melanoma, 99.4% (inactive) and 93.7% (inactive).
Take `CC12CCC3C(CCC4CC(O)CCC43C)C1CCC2=O` (stereo not drawn): the growth is 98.4% (inactive) in the test on NCI-H23 lung; 98.1% (inactive) in the test with NCI-H226 lung; 102% (inactive) in the test on NCI-H322M lung; 95.8% (inactive) in the test with HOP-62 NSCLC; 100% (inactive) with NCI-H460 lung; 74.5% (inactive) in the test on HOP-92 NSCLC. For the same molecule, the growth with NCI-H522 lung was 61.9% (inactive); in the test on A549/ATCC NSCLC, 94.2% (inactive); in the test with 786-0 renal, 78.1% (inactive); with COLO 205 colon it was 130% (inactive); in the test on DU-145 prostate, 103% (inactive); with K-562 leukemia it was 103% (inactive). The growth in the test on MALME-3M melanoma was 102% (inactive); with MDA-MB-231 breast, 111% (inactive); in the test on RXF 393 renal it was 133% (inactive); with SF-268 CNS, 116% (inactive); in the test on SF-295 CNS, 94.8% (inactive); in the test with SF-539 CNS, 99.1% (inactive). Also, the results for the growth in the test on UACC-257 melanoma and with M14 melanoma were -10.3% (active) and 98.8% (inactive), respectively.
